Experimental data: the supplement of paper PMC11732987, “Enantioselective OTUD7B fragment discovery through chemoproteomics screening and high-throughput optimisation” (Communications Chemistry, 2025)

Key:
Assay in all cases: log2 ratio of Biotin-Ahx-Ub-VS probe labelling (fragment/DMSO); higher = less target engagement (more negative = stronger competition), active = hit call of the paper (q ≤ 0.05, log2 ratio ≤ -1)
Conditions in all cases: compound concentration: 200 uM; treatment time: 3 h
USP34 = USP34 (UniProt Q70CQ2)
Chain of USP34 (Q70CQ2 whole entry, the tested form may be a part): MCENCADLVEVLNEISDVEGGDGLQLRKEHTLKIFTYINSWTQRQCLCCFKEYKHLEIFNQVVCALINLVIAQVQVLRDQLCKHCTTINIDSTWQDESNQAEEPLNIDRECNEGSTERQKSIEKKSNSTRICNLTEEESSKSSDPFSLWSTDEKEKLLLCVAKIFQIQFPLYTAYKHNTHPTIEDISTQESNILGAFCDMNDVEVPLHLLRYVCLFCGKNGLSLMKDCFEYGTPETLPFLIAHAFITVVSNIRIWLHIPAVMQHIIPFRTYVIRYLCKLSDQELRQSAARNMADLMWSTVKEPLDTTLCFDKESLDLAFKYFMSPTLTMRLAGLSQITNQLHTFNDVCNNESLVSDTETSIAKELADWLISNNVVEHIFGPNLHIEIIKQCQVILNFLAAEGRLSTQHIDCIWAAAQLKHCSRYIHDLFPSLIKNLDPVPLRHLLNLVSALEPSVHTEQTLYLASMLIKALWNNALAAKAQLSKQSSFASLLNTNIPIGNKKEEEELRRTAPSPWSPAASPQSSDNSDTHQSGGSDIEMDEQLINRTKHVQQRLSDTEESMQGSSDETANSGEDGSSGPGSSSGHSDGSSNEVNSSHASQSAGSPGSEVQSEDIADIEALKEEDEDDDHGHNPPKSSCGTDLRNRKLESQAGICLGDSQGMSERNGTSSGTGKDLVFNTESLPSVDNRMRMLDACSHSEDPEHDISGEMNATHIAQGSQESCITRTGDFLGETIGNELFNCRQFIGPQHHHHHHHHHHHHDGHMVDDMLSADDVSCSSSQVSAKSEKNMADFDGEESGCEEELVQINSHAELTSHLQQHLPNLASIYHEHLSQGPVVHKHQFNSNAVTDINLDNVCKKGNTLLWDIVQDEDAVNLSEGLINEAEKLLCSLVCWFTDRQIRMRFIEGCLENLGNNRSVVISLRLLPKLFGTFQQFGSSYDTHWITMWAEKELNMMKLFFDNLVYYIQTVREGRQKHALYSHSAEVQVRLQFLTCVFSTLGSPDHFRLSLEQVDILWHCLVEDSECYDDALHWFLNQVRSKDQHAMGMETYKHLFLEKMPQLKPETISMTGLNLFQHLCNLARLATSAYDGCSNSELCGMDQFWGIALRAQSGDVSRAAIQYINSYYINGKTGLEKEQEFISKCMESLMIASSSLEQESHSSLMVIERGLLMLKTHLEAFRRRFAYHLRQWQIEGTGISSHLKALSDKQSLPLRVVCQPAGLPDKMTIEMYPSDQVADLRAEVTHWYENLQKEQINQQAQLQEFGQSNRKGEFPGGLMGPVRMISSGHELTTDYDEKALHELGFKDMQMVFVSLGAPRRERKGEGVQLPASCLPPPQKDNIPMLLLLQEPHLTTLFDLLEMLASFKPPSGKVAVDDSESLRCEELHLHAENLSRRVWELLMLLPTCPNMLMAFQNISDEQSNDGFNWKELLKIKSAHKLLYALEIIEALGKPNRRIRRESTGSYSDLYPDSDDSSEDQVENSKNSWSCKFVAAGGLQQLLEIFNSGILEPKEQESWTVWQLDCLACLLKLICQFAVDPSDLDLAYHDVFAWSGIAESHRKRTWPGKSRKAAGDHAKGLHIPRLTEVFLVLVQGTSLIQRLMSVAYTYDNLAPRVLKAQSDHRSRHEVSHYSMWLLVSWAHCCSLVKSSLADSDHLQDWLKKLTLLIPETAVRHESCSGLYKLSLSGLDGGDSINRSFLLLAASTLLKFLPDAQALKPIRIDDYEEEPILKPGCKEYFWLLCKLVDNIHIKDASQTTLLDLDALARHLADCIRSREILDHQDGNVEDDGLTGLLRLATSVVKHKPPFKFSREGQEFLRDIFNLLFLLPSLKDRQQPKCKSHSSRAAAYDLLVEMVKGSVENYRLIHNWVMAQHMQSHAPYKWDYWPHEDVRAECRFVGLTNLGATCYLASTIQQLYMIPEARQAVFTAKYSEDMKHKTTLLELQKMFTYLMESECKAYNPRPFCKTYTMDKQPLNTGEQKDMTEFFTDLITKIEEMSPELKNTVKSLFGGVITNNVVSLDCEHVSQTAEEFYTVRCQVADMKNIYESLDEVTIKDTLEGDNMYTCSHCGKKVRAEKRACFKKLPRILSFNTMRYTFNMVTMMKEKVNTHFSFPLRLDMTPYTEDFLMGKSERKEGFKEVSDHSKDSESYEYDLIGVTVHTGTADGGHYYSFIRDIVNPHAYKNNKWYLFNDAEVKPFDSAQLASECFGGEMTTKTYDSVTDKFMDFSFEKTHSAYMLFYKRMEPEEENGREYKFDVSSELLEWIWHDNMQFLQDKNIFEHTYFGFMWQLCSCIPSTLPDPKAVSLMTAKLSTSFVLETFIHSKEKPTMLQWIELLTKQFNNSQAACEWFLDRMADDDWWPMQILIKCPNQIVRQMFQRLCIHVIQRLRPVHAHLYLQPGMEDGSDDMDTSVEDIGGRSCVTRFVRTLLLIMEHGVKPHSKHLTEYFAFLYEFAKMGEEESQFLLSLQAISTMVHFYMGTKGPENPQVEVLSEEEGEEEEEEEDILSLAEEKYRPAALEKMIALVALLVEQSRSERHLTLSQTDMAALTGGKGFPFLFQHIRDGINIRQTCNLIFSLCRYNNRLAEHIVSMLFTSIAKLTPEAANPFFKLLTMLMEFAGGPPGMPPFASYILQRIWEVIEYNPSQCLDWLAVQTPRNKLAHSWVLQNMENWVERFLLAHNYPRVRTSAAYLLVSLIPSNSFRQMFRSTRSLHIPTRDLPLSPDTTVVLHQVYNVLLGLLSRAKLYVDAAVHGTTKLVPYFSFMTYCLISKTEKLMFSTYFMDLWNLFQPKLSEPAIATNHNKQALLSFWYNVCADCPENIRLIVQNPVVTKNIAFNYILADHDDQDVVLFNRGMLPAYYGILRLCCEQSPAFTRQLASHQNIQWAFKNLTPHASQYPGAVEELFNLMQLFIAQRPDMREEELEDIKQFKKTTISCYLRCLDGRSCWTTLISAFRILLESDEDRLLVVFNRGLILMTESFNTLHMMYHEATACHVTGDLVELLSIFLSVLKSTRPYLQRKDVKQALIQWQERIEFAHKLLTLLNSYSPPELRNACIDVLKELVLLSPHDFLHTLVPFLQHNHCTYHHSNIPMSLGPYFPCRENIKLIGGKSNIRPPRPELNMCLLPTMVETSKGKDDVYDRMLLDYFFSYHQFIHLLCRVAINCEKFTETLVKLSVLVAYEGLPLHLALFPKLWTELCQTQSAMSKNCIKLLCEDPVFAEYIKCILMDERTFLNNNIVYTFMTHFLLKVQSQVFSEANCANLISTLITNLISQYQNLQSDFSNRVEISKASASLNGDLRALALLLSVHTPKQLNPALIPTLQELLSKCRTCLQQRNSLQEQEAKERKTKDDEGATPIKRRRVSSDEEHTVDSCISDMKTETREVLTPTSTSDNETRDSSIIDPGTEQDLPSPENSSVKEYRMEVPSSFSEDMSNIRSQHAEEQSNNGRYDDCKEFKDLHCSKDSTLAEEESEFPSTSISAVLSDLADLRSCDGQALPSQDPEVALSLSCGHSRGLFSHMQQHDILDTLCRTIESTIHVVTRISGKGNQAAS
Procedure, shortened: (§1)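 Triplicate samples of HEK293T lysate, 495 µg each, received fragment at 200 µM or vehicle for 3 h, followed by Biotin-Ahx-Ub-VS (0.5 µM final) for 1 h. After NeutrAvidin enrichment of labelled DUBs and LysC/trypsin digestion, peptides were run by diaPASEF LC-MS/MS. The values are average log2 fragment/vehicle ratios from global-median-normalised Spectronaut label-free quantities, tested by unpaired t-test on proteins having ≥2 unique peptides.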

USP36 = target: T1, USP36 (UniProt Q9P275)
T1 sequence (whole entry): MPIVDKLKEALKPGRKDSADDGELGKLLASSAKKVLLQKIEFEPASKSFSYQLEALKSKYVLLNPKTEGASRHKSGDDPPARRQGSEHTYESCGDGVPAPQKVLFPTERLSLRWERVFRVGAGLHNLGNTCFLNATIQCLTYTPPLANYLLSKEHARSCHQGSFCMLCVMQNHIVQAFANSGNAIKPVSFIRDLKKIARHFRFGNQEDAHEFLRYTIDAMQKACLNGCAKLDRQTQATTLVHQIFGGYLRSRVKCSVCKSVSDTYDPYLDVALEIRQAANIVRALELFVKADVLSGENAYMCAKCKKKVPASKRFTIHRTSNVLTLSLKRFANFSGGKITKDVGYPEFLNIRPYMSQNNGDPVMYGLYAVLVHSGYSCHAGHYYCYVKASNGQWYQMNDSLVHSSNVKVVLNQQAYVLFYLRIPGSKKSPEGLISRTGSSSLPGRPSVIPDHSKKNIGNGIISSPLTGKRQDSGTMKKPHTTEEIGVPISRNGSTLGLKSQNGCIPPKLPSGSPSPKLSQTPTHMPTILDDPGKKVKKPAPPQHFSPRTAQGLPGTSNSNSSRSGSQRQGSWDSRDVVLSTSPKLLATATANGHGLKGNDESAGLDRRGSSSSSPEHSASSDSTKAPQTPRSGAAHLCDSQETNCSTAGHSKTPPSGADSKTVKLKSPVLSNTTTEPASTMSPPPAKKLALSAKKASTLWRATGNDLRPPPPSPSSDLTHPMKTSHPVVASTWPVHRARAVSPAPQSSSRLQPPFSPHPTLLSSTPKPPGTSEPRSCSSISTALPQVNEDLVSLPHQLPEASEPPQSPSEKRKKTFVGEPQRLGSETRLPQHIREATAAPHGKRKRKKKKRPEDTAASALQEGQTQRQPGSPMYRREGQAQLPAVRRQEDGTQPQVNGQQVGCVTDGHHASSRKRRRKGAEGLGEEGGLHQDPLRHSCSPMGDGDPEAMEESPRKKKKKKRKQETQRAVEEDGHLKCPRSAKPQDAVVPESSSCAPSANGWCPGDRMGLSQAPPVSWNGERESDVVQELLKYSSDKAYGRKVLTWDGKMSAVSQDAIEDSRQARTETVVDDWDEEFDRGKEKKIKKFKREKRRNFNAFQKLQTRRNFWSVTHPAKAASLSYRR
Procedure, shortened: as §1

USP38 = target: T2, USP38 (UniProt Q8NB14)
T2 sequence (whole entry): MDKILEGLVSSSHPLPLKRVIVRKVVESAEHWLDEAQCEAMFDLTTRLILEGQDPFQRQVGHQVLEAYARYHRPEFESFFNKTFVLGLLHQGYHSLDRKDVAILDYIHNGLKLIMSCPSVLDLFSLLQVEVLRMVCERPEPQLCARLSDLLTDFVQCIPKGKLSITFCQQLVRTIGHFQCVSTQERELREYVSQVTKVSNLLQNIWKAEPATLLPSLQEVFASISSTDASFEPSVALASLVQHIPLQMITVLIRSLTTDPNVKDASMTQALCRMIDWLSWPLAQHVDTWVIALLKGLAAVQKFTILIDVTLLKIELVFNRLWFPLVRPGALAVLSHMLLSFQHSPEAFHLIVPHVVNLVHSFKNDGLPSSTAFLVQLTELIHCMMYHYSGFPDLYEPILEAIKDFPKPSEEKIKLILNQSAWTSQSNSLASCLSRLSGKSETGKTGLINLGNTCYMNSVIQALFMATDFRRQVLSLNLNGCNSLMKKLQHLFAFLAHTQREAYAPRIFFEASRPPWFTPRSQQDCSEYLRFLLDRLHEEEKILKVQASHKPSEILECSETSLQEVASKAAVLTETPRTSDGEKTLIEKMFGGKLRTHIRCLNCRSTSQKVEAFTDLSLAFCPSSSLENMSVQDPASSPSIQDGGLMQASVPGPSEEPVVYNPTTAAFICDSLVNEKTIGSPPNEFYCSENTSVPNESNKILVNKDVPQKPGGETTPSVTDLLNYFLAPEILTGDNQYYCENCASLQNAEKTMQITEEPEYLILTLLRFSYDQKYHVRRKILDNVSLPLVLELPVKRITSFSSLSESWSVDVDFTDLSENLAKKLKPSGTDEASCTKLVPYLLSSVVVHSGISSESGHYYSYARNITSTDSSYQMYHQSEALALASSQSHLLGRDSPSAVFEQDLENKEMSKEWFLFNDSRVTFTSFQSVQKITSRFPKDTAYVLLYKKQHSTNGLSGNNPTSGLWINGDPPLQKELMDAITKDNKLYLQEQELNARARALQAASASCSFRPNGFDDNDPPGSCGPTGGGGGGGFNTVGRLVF
Procedure, shortened: as §1

USP39 = target: T3, USP39 (UniProt Q53GS9)
T3 sequence (whole entry): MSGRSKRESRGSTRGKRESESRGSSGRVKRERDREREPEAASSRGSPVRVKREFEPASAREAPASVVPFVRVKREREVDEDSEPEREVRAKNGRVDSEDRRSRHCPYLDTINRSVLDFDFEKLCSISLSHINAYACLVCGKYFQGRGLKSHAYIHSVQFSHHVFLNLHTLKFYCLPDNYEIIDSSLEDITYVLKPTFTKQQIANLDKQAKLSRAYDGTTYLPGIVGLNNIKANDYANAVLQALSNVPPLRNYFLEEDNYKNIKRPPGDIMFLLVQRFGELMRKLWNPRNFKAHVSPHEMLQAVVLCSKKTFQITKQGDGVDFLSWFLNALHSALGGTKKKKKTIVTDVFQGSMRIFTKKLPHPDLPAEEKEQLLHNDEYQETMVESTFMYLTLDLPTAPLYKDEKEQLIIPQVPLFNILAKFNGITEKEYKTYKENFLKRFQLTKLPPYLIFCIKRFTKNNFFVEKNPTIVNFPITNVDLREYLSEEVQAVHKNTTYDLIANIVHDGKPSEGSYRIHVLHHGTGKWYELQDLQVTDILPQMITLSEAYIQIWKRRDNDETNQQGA
Procedure, shortened: as §1

USP4 = target: T4, USP4 (UniProt Q13107)
T4 sequence (whole entry): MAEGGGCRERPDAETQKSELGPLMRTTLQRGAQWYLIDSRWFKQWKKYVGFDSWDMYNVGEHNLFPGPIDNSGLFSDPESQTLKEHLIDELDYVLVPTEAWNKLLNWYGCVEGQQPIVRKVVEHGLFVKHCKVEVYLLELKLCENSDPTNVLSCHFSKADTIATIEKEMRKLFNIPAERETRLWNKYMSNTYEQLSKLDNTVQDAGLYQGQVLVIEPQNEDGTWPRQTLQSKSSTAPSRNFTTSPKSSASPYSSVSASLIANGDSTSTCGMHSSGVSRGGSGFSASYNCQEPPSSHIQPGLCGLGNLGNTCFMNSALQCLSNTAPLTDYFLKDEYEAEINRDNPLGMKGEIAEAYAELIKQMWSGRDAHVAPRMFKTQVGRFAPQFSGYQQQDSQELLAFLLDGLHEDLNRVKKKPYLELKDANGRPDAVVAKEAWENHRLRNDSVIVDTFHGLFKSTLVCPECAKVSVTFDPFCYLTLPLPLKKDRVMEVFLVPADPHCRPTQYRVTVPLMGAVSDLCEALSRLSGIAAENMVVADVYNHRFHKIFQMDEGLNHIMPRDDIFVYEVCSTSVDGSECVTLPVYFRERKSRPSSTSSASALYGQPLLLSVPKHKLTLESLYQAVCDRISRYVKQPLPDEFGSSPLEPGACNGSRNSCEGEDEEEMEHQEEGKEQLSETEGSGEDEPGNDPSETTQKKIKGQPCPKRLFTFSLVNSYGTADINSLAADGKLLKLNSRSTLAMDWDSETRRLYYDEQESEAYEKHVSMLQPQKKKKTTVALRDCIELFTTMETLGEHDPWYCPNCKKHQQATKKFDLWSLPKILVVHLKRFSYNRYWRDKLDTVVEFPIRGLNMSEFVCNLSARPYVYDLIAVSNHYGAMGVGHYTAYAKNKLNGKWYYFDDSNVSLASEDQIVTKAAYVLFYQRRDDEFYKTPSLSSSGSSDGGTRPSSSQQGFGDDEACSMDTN
Procedure, shortened: as §1

Measured: log2 ratio of Biotin-Ahx-Ub-VS probe labelling

O=C(CCl)N1CCOC(CCc2ccccc2)C1 (stereo not given)
inactive: USP34 -0.338 | USP36 0.0399 | USP38 -0.227 | USP39 0.136 | USP4 -0.729
